The list is not random: actives were taken first. Their share in the collection is about 1.9%.
14-3-3 Bad PPI: disrupts binding of bovine 14-3-3 zeta to phospho-Bad peptide; P63103; TR-FRET 14-3-3zeta/Dy647-pBad peptide displacement, 1 h; inhibition, % at 21.7 µM; actives 0.71% (n = 220,000);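 active = inhibition above about 70%, limit read from the data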;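 also: 0% = full 14-3-3 plus peptide FRET controls and 100% = background without 14-3-3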
Target sequence (P63103 whole entry, looked up): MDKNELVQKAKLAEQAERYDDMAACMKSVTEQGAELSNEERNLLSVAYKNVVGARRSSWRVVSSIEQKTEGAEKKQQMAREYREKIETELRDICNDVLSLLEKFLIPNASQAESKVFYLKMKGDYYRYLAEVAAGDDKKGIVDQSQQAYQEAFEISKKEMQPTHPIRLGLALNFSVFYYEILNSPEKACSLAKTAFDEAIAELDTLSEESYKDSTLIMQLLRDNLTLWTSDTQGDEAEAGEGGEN
eIF4H inh: inhibitors of RNA binding by human eIF4H | AID 2012 | actives 0.94% (n = 290,000) | Q15056 | eIF4H fluorescence polarization binding assay | inhibition, % at 35 µM;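 also: calls also rest on retests at 20 µM and on dose response follow-up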
PABP FP inh: blocks human PABP binding to poly(A) RNA; P11940; fluorescence polarization; calls only at 35 µM; actives 1% (n = 290,000);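 also: calls also rest on retests at 20 µM and on dose response follow-up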
MLLE-PAM2 inh: inhibitors of microRNA-mediated deadenylation, human PABP1 MLLE binding; P11940; GST-MLLE / FITC-PAM2 fluorescence polarization; inhibition, % at 20 µM; actives 0.36% (n = 360,000); AID 588489; in the data active = inhibition above about 35%, passing the limit was not always enough;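 also: plate controls were DMSO wells with GST-MLLE for no effect and wells lacking GST-MLLE protein for full effect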
eIF4E 4G PPI: blocks eIF4E binding to eIF4G | TR-FRET eIF4E-eIF4GI(517-606) binding, 2 h | inhibition, % at 21.7 µM | AID 782 | actives 0.37% (n = 220,000);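 active = inhibition above about 30%, limit read from the data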;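 also: 0% = full FRET control wells and 100% = background wells lacking eIF4GI fragment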
Numbers without * were called inactive; i = inactive; u = inconclusive; x = no result given; + = active, no number; [ ] = another dose, or the depositor's remark. Unless noted, no rule for the calls is given here.

SMILES	14-3-3 Bad PPI	eIF4H inh	PABP FP inh	MLLE-PAM2 inh	eIF4E 4G PPI
COc1ccc(CN2C(=O)c3cccnc3C2Nc2cc(Cl)ccc2OC)cc1 (centres undefined)	96*[fluorescence artefact?]	-1	i	10	99*
Cc1c(N2C(=O)c3ccc4c5c(ccc(c35)C2=O)CC4)c(=O)n(-c2ccccc2)n1C	x	93*	+	3	x
CCNc1cc2n(c(=O)n1)CCc1cc(OC)c(OC)cc1-2	11	-2	i	5	-5
CC(C)(C)c1ccc(NC(=O)COC(=O)C2(C)CC2(Cl)Cl)cc1 (centres undefined)	-4	8	i	-3	3
O=c1[nH]c2ccccc2nc1C(F)(F)C(F)F	22	-2	i	-13	8
C/C(CCC(C)C)=N\Nc1cc(C)c2ccccc2n1	-4	-3	i	2	-2
O=C(CSc1ncn(-c2ccccc2)n1)Nc1ccc2c(c1)OCO2	11	-6	i	-102	3
COc1ccc(CNC(=O)C2CC(=O)N(C3CCCC3)C2)cc1 (centres undefined)	x	12	i	-10	x
CCN(CC)C(=O)Cn1nc(-c2ccc(Cl)cc2)c2ccccc2c1=O	x	1	i	-4	x
COc1ccc(-c2nc(CC(=O)O)cs2)cc1OC	81*	-13	i	x	-2
CSc1ccccc1NC(=O)c1noc2c1CCC2	-8	90*	+	29	8
COc1ccc(Cc2nnc(N/N=C/c3ccc(O)cc3)[nH]c2=O)cc1OC	-1	22	i	-24	5
COc1ccc(C(=O)OCCc2ccc(O)cc2)cc1	8	7	i	16	8
O=C(NC(=S)Nc1ccc(CN2CCCCC2)cc1)c1ccco1	-9	-8	i	36*	1
COc1ccc(/C=N/n2cnc3c([nH]c4ccccc43)c2=O)cc1CO	29	-10	i	-4	2
Cc1cccnc1NC(=O)NC(=O)c1ccc(C(C)(C)C)s1	-3	5	i	1	-10
N#C/C(=C\Nc1ccc2cn[nH]c2c1)c1nc(-c2ccccc2)cs1	86*	6	u	-16	16
Cc1cc(C(=O)Nc2ccccc2)c2ccccc2n1	x	-1	i	-8	x
O=C(CCS(=O)(=O)Cc1cccc(Cl)c1)NCCc1ccccc1	x	-6	i	7	x
N[C@@H](Cc1cc(I)c(Oc2ccc(O)c(I)c2)c(I)c1)C(=O)O	8	39	i	-91	9
O=C(CN1CCCCCC1)Nc1ccc(F)c(F)c1	72*	-3	i	-5	3
COc1ccc2sc(N3C(=O)CC(Cc4cccc(C)c4)C3=O)nc2c1 (centres undefined)	88*	-6	i	-11	0
CN1CCN(C(=O)c2ccc(-c3cnc4cccnn34)cc2)CC1	x	x	x	-3	x
N#Cc1ccccc1NC(=O)COC(=O)/C=C/c1ccc(S(=O)(=O)N2CCOCC2)cc1	x	x	x	-4	x
CC1(C2CC(C(F)(F)F)n3nc(C(=O)O)cc3N2)CC1 (centres undefined)	-10	1	i	2	-1
SMILES	14-3-3 Bad PPI	eIF4H inh	PABP FP inh	MLLE-PAM2 inh	eIF4E 4G PPI
O=C(CSc1nnc(CNC(=O)c2ccccc2F)o1)Nc1ccc2c(c1)OCCO2	4	0	i	47*	-9
O=C(Nc1nc(-c2ccccn2)cs1)c1cc2ccccc2o1	-9	21	i	-20	2
CCOC(=O)C1=C(N)n2c(s/c(=C\c3ccco3)c2=O)=C(C(=O)OCC)C1c1ccco1 (centres undefined)	6	97*	+	-4	-4
CCCCOc1ccc(N2C(=O)C(C)CNC2=S)cc1 (centres undefined)	x	x	x	52*	x
CCN(CC)C(=O)c1ccc2sc([C@H]3C[C@H](O)[C@@H](CO)O3)nc2c1	x	x	x	0	x
O=C1CC(NC(=O)C(F)(F)F)=NN1c1ccccc1	-10	+	+	4	-7
C=CCc1cccc2cc(C(=O)Nc3ccc(S(=O)(=O)Nc4nnc(CC)s4)cc3)c(=O)oc12	17	67*	+	16	20
CCSc1sccc1C1C(C#N)=C(N)N(c2cccnc2)C2=C1C(=O)CCC2 (centres undefined)	90*	14	i	45*	-4
CCOC(=O)c1c(NC(=O)C2CC2)sc2c1CC(C)(C)OC2	91*	-8	i	11	-10
Cc1ccc(N=Cc2ccc(O)cc2O)cc1F	-5	54*	+	0	21
O=C(OCC(=O)N1CCN(C(=O)c2ccco2)CC1)c1cc(-c2ccco2)nc2ccccc12	20	85*	+	19	27
COc1ccc(Br)cc1C1NC(=O)c2c(sc3c2CCN(C)C3)N1 (centres undefined)	x	100*	+	-33	x
Clc1ccc(-c2csc(N/N=C\c3cccnc3)n2)cc1	76*	-3	i	21	21
c1coc(-c2nc(-c3ccco3)c(-c3ccco3)nc2-c2ccco2)c1	55	85*	+	10	1
COc1cc(C)c(CNc2cccc(C)c2)cc1C	73*	1	i	-10	-6
Cc1cccc(CN(C)C[C@H]2OCc3cnnn3CCCC(=O)N([C@H](C)CO)C[C@@H]2C)c1	x	x	x	1	x
O=C(CNc1cccc2ccccc12)N/N=C/c1ccc([N+](=O)[O-])o1	2	85*	+	10	3
O=C(NC(=S)N1CCCc2ccccc21)c1ccc(Br)cc1	-8	28	i	47*	7
O=C(Nc1nccs1)c1cc(-c2ccco2)nc2ccccc12	-1	58	+	-4	36*[fluorescence artefact?]
COc1cccc(N2CCN(Cc3nc4scc(-c5ccccc5)c4c(=O)[nH]3)CC2)c1	-11	79*	+	-40	0
CC(C)(C)c1cc(NCc2ccccn2)n2ncc(-c3ccc(Cl)cc3)c2n1	-6	-1	i	14	5
CC(C)Cn1nc(NC(=O)C(C)(C)C)c2cc3ccccc3nc21	53	8	i	-5	-5
CC1CCC(NC(=O)CCS(=O)(=O)c2ccc3c(c2)NC(=O)CS3)CC1 (centres undefined)	x	2	i	4	x
O=C(Nc1ccc(Oc2ccccc2)cc1)C1CCN(c2ncccn2)CC1	79*	-3	i	10	-3
Cc1ccc(N=Cc2cccc(O)c2O)c(C)c1	x	99*	+	5	x
Cc1ccc(-c2cc(C(=O)N/N=C/c3ccc([N+](=O)[O-])o3)c3ccccc3n2)o1	x	76*	+	-2	x
CN1CCN(c2ncnc3c2ncn3[C@H]2CN(Cc3ccc(F)cc3)C[C@@H](CO)O2)CC1	x	x	x	-6	x
Cc1ccc(S(=O)(=O)N2CCN(S(=O)(=O)c3ccccc3Br)CC2)cc1	x	x	x	10	x
O=C(NC(=S)N1CCCc2ccccc21)c1ccccc1	-3	3	i	34	4
COc1ccc(NC(=O)c2ccc(-c3ccc([N+](=O)[O-])cc3)o2)cc1OC	-18	-13	i	10	-6

Compound activity (PubChem)
